# A selection: hits, their analogues and other compounds. The true share with any hit is near 2.9%.
# S2 tox: cell viability loss in ATXN counter-screen. S2 cells (HEK-293 line with an ATXN2-luciferase reporter) viability, CellTiter-Fluor protease fluorescence, 24 h. 400,000 tested, 0.49% active. Potency, µM (titrated, usually from 56.7 µM), usual class: cytotoxic. AID 651635; also: nearly all actives have a fitted effect of over 40% in size
# Nrf2 block: inhibitors of Nrf2 signaling; A549 ARE-Fluc reporter, luciferase luminescence, 18-24 h; 360,000 tested, 2.1% active; Potency, µM (top dose mostly 46 µM), inactives show at the top dose activity change, negative = inhibition, actives largely listed as inhibitors; also: % is scaled to controls: 0 for no effect and ±100 for the full control effect; nearly all actives have a fitted effect of over 60% in size
#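 Concentration-response testing used A549 ARE_Fluc cells at 5000 cells/well. Following an 18-24 h compound incubation, viability was read by fluorescence (Ex 405/Em 525) and luciferase output by luminescence.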
# ATXN2 expr inh: reduces ATXN2 reporter expression in HEK-293 cells; HEK-293 ATXN2-luciferase reporter, luminescence, 24 h; AID 1745845; 360,000 tested, 0.72% active; Potency, µM (series often up to 57 µM), for inactives: at the highest dose activity change, negative = inhibition, usual class: inhibitors; also: % is scaled to controls: 0 for no effect and ±100 for the full control effect; nearly all actives have a fitted effect of over 55% in size
#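 qHTS (up to 57 uM final) was run with 24 h compound exposure of reporter cells at 37 °C. Each well was multiplexed: SteadyGlo luminescence measured ATXN2-luciferase expression after a fluorogenic Gly-Phe-AFC viability readout (25 uM final).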
# A549 viability: A549 cytotoxicity, counter-screen for Nrf2 inhibitors; Potency, µM (series often up to 46 µM), for the others: at the highest dose activity change, negative = cytotoxicity, most hits filed as inhibitors; A549 ARE-Fluc cells, CellTiter-Fluor viability, 18-24 h; 390,000 tested, 0.16% active; AID 504648; also: % is scaled to controls: 0 for no effect and ±100 for the full control effect
#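 Cytotoxicity counterscreen: CellTiter-Fluor fluorescence was measured in A549 ARE_Fluc cells after 18-24 h of compound exposure in a concentration series. The subsequent BugLite luminescent read reports ARE-luciferase activity.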
# Nrf2 activator: activates Nrf2 signaling; AREc32 ARE-luciferase reporter (MCF7-derived line), luminescence, 24 h; Potency, µM (highest dose often 46.1 µM), for the others: top-dose activation, actives largely listed as activators; 410,000 tested, 0.31% active; also: % of control where 0% means no effect; nearly all actives have a fitted effect of over 65% in size
#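 AREc32_Fluc, 1000 cells/well, OPTI-MEM + 5% FBS, o/n 37 deg C 5% CO2; 23 nL cpd by pin tool, 24 hr; Steady-Glo 30 min RT, luminescence.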
# * hit, by the source's call; i = inactive; ? = inconclusive; . = not tested or not shown; [ ] = another dose, or the depositor's remark. Calls follow the shape of the dose curve; as a rule, active = well fitted curve in the direction sought with a large enough effect; inconclusive = small, poorly fitted or top-dose-only effect, or another doubt; inactive = no such curve, though single readings can be large; an effect the other way counts as inactive or inconclusive. Potency is read from the fitted curve at half-maximal effect.
SMILES,S2 tox,Nrf2 block,ATXN2 expr inh,A549 viability,Nrf2 activator
O=C1CC(c2ccccc2)Cc2[nH]c(=O)c(C(=O)Nc3ccc(OC(F)(F)F)cc3)cc21 (configuration not stated),25µM*,1%,-3%,-6%,0%
CCOC(=O)Cn1nnnc1C(CC)N(Cc1cccs1)Cc1cc2cc(C)ccc2[nH]c1=O (configuration not stated),i,.,3%,-4%,8%
C[C@@H]1C/C=C/C=C/C=C/C=C/[C@H](O[C@@H]2O[C@H](C)[C@@H](O)[C@H](N)[C@@H]2O)C[C@@H]2O[C@](O)(C[C@@H](O)C[C@H]3O[C@@H]3/C=C/C(=O)O1)C[C@H](O)[C@H]2C(=O)O,i,.,.,.,.
COc1ccc(CCNC(=O)c2cc(-c3ccc(Cl)cc3)on2)cc1OC,i,-6%,-3%,-5%,-1%
O=C(COc1ccc(Cl)cc1Cl)Nc1ccccn1,i,?,2.8µM*,0%,3%
COc1ccc(NS(=O)(=O)c2ccc(C)c(C(=O)NC3CCN(Cc4ccccc4)CC3)c2)cc1,i,13µM*,-25%,-28%,2%
CN(C)CCCNc1nc2cc(-c3cccc(C(F)(F)F)c3)sc2c(=O)n1C,32µM*,.,20µM*,.,?
Cc1csc2c(N3CCN(C(=S)Nc4ccc(C(F)(F)F)cc4)CC3)ncnc12,i,?,.,5%,9%
CC(C)Oc1ccc(C(=O)N2CCN(CCc3ccccn3)CC2)cc1,i,4%,-2%,7%,0%
CC(C)/C=C(/C(=O)c1ccc(Cl)cc1Cl)n1cncn1,i,-2%,.,2%,?
COc1cc(C(C)=O)ccc1OCCCN1CCC(Cc2ccccc2)CC1,?,8%,-24%,-5%,-2%[9.22 µM]
COc1ccc(CCNc2oc(Cc3cccc4ccccc34)nc2C#N)cc1OC,?,21µM*,?,-25%,-1%
O=C(NCCc1c[nH]c2ccccc12)C(=O)NCC1OCCN1S(=O)(=O)c1ccc(Cl)cc1 (configuration not stated),?,23µM*,-18%,-12%,-1%
Cc1ccc(-c2nc(NC(=O)c3cc(C(C)(C)C)nn3C)sc2C)cc1Cl,i,21µM*,-21%,-5%,0%
Cc1nc2ccccc2n1CCOc1ccccc1,i,15µM*,-10%,-3%,0%
Cc1cc(O)c(C(C)C)cc1N=Nc1ccccc1C(=O)O,?,?,6%,-17%,?
COc1ccc(NC(=O)C(=O)NCCC2CCCCN2S(=O)(=O)c2ccc(F)cc2)cc1 (configuration not stated),i,-9%,2.5µM*,-6%,-1%
O=C1C2CCCCN2C(=O)N1CCCN1CCN(c2ccc(F)cc2)CC1 (configuration not stated),i,6%,-15%,3%,0%
COc1ccc(C(=O)/C=C/C(=O)N(CC(=O)NC2CCCCC2)CC2CCCO2)c(O)c1 (configuration not stated),4µM*,21µM*,3.8µM*,?,?
Cc1cc(C)c(S(=O)(=O)NCc2ccc3c(c2)CCN3C(=O)c2ccccc2)c(C)c1,.,.,.,-15%,2%
CCN(CC)c1ccc(NC(=O)CN2C(=O)c3cccnc3Sc3ccccc32)c(C)c1,i,?,41%,7%,5%
COc1ccc(NS(=O)(=O)c2ccccc2)cc1NS(=O)(=O)c1ccccc1,.,-2%,.,-5%,.
COc1ccccc1OCCCCn1c(-c2ccc(Cl)cc2)nc2ccccc2c1=O,i,7%,6%,1%,5%
Cc1ccc2c(CNCc3cccs3)c(C(=O)O)n(Cc3ccc(F)cc3)c2c1,?,-22%,-20%,12µM*,4%
COc1ccc(-c2noc(CSc3nc(N)c(-c4ccccc4)c(=O)[nH]3)n2)cc1OC,i,8%,4%,0%,1%
SMILES,S2 tox,Nrf2 block,ATXN2 expr inh,A549 viability,Nrf2 activator
Cc1nn(C)cc1C(C)NC(=O)c1cc(COc2cccc3cnccc23)on1 (configuration not stated),i,10µM*,-22%,-8%,-1%
CC(C)(C)c1cc(C=O)cc(C(C)(C)C)c1O,i,.,4%,.,.
O=C(CSc1nccc(-c2cccs2)n1)Nc1ccc(F)c(Cl)c1,i,?,.,-1%,7.9µM*
Cc1n[nH]c(=O)n1-c1ccc(OC(F)(F)F)cc1,i,-3%,4%,1%,2%
COc1ccc(OC)c(C(=O)COC(=O)c2c(OC)cccc2OC)c1,i,-9%,0%,-9%,1%
CC(C)C[C@H]1CNC(=S)N1C[C@H]1CCCN1C[C@H](Cc1ccc(O)cc1)N1C[C@H](CC(C)C)N(CC2CCCCCC2)C1=S,10µM*,.,?,.,0%
CCCOc1ccc(-c2nonc2NC(=O)COc2ccc(C)cc2)cc1OCCC,i,4%,8%,-13%,0%
C(=N\n1c2ccccc2c2ccccc21)/c1ccccc1,i,-4%,-13%,14%,22%
N#C/C(=C\c1c(Oc2ccc(Br)cc2)nc2ccccn2c1=O)c1nc2ccccc2s1,.,10%,.,-19%,20%
Cc1cc2n(n1)C(c1ccc(O)cc1)Nc1ccccc1-2 (configuration not stated),i,18µM*,-10%,.,1%
CC1(c2nnc(-c3ccncc3)o2)CC(c2c(Cl)cccc2Cl)=NO1 (configuration not stated),i,9%,-8%,3%,0%
CN1C2CCC1/C(=C\c1ccccc1)C(=O)/C2=C\c1ccccc1,?,26µM*,25µM*,?,?
CC1(C)CC(=O)C(C2C3=C(CC(C)(C)CC3=O)Oc3c(Br)cc(Br)cc32)=C(O)C1 (configuration not stated),?,23µM*,.,?,0%
O=C(CN1C(=O)c2ccccc2S1(=O)=O)Nc1ncccn1,i,-1%,-8%,3%,1%
CN(Cc1ccccc1)C(=O)c1ccc(Nc2nc(C(N)Cc3ccccc3)cs2)nc1 (configuration not stated),16µM*,.,14µM*,.,-3%
COc1ccccc1-c1noc(CSc2nc3ccc(C)cc3[nH]2)n1,?,?,-38%,2%,4%
CN(CCO)C(=O)c1cn(C2CCN(Cc3cccc(C(F)(F)F)c3)CC2)nn1,i,.,.,.,.
O=C(N/N=C/c1ccccn1)c1cc(-c2ccc(Br)cc2)nc2ccccc12,?,13µM*,?,?,0%
CCOc1ccc(CNC(=O)c2cc3c(=O)oc4ccc(C)cc4c3s2)cc1,i,25%,-6%,0%,-1%
CCCOc1cccc(-c2cc(C(=O)N/N=C/c3ccccn3)c3ccccc3n2)c1,?,?,7.1µM*,-11%,14%
CCc1cccc(C)c1NC(=S)NCCc1c(C)[nH]c2ccc(C)cc12,i,?,?,-11%,-2%
CCc1c(C)nc2ncnn2c1N1CCCC(C(=O)NCc2ccc3c(c2)OCO3)C1 (configuration not stated),i,10µM*,-7%,-1%,-1%
Cc1nn(Cc2c(F)c(F)c(F)c(F)c2F)c(C)c1NC(=O)c1ccc(COc2ccc(Cl)cc2Cl)o1,i,16µM*,20µM*,-9%,0%
CC[C@@H](CO)NCCN[C@@H](CC)CO,i,.,2%,.,.
CC(=O)NC(c1cc(Cl)c2cccnc2c1O)C(C)C (configuration not stated),5µM*,21µM*,5.6µM*,-12%,0%

# Screening data deposited in PubChem by National Center for Advancing Translational Sciences (NCATS).
